Inconclusive results are not listed. The source made the active and inactive calls.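 How the source made its calls, unless noted: active means percent response above a set limit, the screen-wide mean plus 3 SD (cut at about 130% in these data); inactive means the rest.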
What was measured:
[1] = rapamycin-like changes in RPL19A-GFP expression – cell-based, S. cerevisiae, multiplex flow cytometry, primary screen (AID 1862; in the data active means percent of DMSO control GFP below about 86%;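 further: lower values mimic rapamycin by blocking the RPL19A rise seen in DMSO cells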); conditions: S. cerevisiae RPL19A-GFP strain, flow cytometry fluorescence, 3 h; at 10 µM; stronger effect = lower value
[2] = TOR pathway GLN3 branch reporter MEP2-GFP changes – S. cerevisiae, multiplex flow cytometry, primary screen (AID 1867;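 active means GFP response, as percent of the DMSO control, above the screen-wide mean plus 3 SD, about 139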;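 further: median GFP channel fluorescence of barcode-gated MEP2-GFP cells measured by flow cytometry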); conditions: S. cerevisiae MEP2-GFP strain, 3 h, at 10 µM, stronger effect = higher value, 100% means same as DMSO wells
[3] = TOR pathway RTG branch CIT2 reporter changes – S. cerevisiae, GFP fusion, multiplex flow cytometry, primary screen (AID 1870);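 further: barcoded CIT2-GFP strain pooled with four other GFP strains with rapamycin as positive control; median GFP fluorescence per well over plate mean of DMSO wells so 100% = DMSO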; conditions: S. cerevisiae CIT2-GFP expression, 3 h, at 10 µM, stronger effect = higher value
[4] = TOR pathway LAP4-GFP level changes – S. cerevisiae, multiplex flow cytometry, primary screen (AID 1873;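 active means GFP signal, as percent of the solvent control, above the screen mean plus 3 SD, about 149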); conditions: S. cerevisiae LAP4-GFP expression, 3 h, at 10 µM, stronger effect = higher value
[5] = yeast AGP1-GFP level changes, GLN3 branch – cell-based, multiplex flow cytometry, S. cerevisiae, primary screen (AID 1887;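 active means GFP signal above the screen-wide mean plus 3 SD, that is over about 124.5% of the solvent control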;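 further: AGP1-GFP fusion strain of S. cerevisiae within a five-strain barcoded multiplex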); conditions: 3 h, at 10 µM, stronger effect = higher value
[6] = reduced mouse 2C T cell binding to pMHC/ICAM-1 vesicles – MLPCN validation set, flow cytometry, LFA-1/ICAM-1 modulator project, pilot screen (AID 2523;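 active means response below a set limit, under 55% cells CD8-positive and vesicle-bound, and CD8 cells' 90th-percentile brightness under 279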;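 on vesicle binding response: mean PE anti-B7-1 fluorescence of CD8+ cells relative to row control; 100% = QL9-loaded vesicles with DMSO vehicle in the same plate row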); conditions: 2C mouse CD8+ T cells, at 7 µM, stronger effect = lower value; double positive events: measured here: CD8+/vesicle+ event percentage
[7] = biological target: Integrin beta-1 (Homo sapiens) + Integrin alpha-4 (Homo sapiens) (UniProt P13612+P05556); assay: alpha4beta1 integrin LIBS antibody binding reduction – U937 cells, HUTS-21 mAb, flow cytometry, validation set, VLA-4 allosteric modulator project, pilot screen (AID 2674;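 active means inhibition above 50%, about 3 SD of the validation set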;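 further: antibody binding induced by the VLA-4 ligand LDV present at three times its Kd; 0% = LDV ligand with antibody and no compound and 100% = antibody without LDV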); conditions: HUTS-21 LIBS mAb binding, at 6.7 µM, stronger effect = higher value, binding induced by LDV ligand
[8] = calorie-restriction mimetic ROS inhibitors, yeast – validation compound set, pilot screen (AID 2706;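 active means superoxide response below 65% of plate, a cut near 3 SD across the whole screen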;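 further: yeast exposed to compound for one week at 30 degrees C before staining; 100% = mean of all compound wells on the same plate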); conditions: S. cerevisiae aging, superoxide DHE fluorescence; at 10 µM, stronger effect = lower value
[9] = biological target: Beta-adrenergic receptor kinase 1 (Homo sapiens) (UniProt P25098); assay: GRK2 binders displacing RNA aptamer, biochemical, validation, human GRK2, bead flow cytometry (AID 488806;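 active means aptamer binding inhibition above 30%, about 3 SD of noise from non-fluorescent compounds; inactive means inhibition at or below 30%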); conditions: bead-bound GRK2, FAM-aptamer displacement, at 10 µM, stronger effect = higher value
[10] = biological target: AP-2 complex subunit beta (Homo sapiens) (UniProt P63010); assay: beta-arrestin/AP2 interaction blockers – biochemical, validation set, GST-AP2 beads, flow cytometry, pilot screen (AID 504541;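 active means inhibition above 54%, about 3 SD of non-fluorescent compounds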;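 further: AP2 carries R879A mutation and is captured from E. coli lysate; bead-bound FITC arrestin peptide fluorescence measuring arrestin peptide binding to AP2; 0% = DMSO wells and 100% = excess unlabeled arrestin peptide control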); conditions: FITC arrestin peptide, at 10 µM, stronger effect = higher value, AP2 beta2 appendage fragment, R879A mutant
[11] = cytosolic pH regulators acting via V-ATPase – S. cerevisiae, pHLuorin, HTS validation (AID 504600; in the data active means response above about 15%;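 further: plate controls were DMSO for no effect and reference compound for full effect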); conditions: V-ATPase proton transport, at 10 µM, stronger effect = higher value
[12] = tested on: anti-desmoglein-3 scFv antibody binding to human DSG3; assay: blockers of pathogenic pemphigus antibody–desmoglein-3 binding – biochemical, validation compound set, bead-based, flow cytometry, pilot screen (AID 588368;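 active means binding below the plate cutoff, the plate median minus 3 SD, with a reading above zero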;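 further: signal is the median channel fluorescence of bead-bound GFP antibody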); conditions: Protein G beads, DSG3-Fc, scFv-GFP binding, at 10 µM, stronger effect = lower value
[13] = Nile Red efflux blockade in pump-expressing yeast – validation compound set, multiplex, phenotypic, pilot screen (AID 588506;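 active means efflux inhibition above 0.42, the validation set average plus 4 SD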;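 further: Nile Red retained in cells so higher fluorescence means more efflux inhibition; 0 = negative control wells and 1 = enniatin B 25 µM full block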); conditions: S. cerevisiae pump-expressing triplex, Nile Red efflux flow cytometry; at 10 µM; stronger effect = higher value; the pumps come from Candida albicans
[14] = biological target: ATP-binding cassette sub-family B member 6 (Homo sapiens) (UniProt Q9NP58); assay: blockers of ABCB6-driven porphyrin uptake – K562-ABCB6 cells, flow cytometry, validation set, pilot screen (AID 588550;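 active means inhibition above the screen-wide mean plus 3 SD, about 51%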;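 further: 0% = DMSO wells and 100% = benzethonium chloride 70 µM positive control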); conditions: K562-ABCB6 porphyrin accumulation, 1 h, at 10 µM, stronger effect = higher value
[15] = AML differentiation inducers, ER-HoxA9 marrow cells – cell-based, GFP/MAC1 double positive, flow cytometry, validation set, primary screen (AID 588685;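 active means differentiation response of at least 50%, scaled between solvent and reference control, from cells with both markers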;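 further: compound exposure lasts four days before antibody staining and flow analysis; 0% = DMSO wells and 100% = 5 µM fulvestrant positive control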); conditions: stronger effect = higher value, normalized: vehicle 0, fulvestrant 100

ATP-binding cassette sub-family B member 6 (Homo sapiens), sequence (Q9NP58 whole entry, looked up): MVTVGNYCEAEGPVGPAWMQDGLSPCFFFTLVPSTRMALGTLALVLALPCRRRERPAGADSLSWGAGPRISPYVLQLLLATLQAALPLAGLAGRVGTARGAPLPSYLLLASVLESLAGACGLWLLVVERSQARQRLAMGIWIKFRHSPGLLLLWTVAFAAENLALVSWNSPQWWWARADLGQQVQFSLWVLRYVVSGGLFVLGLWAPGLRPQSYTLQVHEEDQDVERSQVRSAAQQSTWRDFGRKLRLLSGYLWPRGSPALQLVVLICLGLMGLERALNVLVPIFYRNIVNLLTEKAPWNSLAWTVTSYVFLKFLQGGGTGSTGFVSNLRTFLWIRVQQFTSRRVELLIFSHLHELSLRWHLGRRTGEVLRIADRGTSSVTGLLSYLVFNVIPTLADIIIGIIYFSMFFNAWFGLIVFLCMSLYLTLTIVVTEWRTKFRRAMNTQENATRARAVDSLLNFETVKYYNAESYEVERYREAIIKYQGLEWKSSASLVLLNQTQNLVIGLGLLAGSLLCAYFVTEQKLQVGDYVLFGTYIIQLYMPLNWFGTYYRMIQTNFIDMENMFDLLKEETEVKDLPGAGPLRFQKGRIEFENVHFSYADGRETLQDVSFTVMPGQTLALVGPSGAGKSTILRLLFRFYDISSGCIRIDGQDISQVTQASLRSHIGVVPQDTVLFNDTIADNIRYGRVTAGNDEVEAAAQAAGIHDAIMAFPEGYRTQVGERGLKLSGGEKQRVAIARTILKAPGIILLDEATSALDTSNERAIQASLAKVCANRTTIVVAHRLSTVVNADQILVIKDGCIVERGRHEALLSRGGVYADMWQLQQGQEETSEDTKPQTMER
AP-2 complex subunit beta (Homo sapiens), sequence (P63010 whole entry, looked up, the tested form may be a part, one chain of several): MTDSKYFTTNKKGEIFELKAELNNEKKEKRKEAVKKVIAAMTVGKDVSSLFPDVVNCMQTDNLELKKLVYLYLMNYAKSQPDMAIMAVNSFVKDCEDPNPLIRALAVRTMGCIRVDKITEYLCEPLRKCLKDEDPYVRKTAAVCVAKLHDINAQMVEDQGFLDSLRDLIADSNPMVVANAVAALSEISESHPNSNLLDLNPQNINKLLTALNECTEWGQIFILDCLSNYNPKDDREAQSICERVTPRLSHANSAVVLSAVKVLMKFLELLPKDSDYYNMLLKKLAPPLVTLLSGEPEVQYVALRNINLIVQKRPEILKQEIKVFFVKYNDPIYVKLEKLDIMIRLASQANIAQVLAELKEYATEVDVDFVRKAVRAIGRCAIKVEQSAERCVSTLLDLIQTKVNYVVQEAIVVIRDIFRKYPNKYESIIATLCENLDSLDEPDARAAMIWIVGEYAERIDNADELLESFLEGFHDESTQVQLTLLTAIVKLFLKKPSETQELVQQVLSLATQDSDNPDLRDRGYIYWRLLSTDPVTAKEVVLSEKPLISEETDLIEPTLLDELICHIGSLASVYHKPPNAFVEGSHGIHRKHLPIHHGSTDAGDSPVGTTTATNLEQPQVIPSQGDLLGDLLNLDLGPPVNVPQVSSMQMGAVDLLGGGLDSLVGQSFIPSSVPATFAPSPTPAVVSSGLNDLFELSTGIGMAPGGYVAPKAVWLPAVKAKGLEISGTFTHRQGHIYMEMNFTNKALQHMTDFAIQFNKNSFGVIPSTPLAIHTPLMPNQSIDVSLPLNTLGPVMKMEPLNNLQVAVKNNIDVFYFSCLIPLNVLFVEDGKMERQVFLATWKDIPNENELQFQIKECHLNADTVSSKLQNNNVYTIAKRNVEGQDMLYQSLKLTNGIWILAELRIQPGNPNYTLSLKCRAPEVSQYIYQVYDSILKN
Beta-adrenergic receptor kinase 1 (Homo sapiens), sequence (P25098 whole entry, looked up): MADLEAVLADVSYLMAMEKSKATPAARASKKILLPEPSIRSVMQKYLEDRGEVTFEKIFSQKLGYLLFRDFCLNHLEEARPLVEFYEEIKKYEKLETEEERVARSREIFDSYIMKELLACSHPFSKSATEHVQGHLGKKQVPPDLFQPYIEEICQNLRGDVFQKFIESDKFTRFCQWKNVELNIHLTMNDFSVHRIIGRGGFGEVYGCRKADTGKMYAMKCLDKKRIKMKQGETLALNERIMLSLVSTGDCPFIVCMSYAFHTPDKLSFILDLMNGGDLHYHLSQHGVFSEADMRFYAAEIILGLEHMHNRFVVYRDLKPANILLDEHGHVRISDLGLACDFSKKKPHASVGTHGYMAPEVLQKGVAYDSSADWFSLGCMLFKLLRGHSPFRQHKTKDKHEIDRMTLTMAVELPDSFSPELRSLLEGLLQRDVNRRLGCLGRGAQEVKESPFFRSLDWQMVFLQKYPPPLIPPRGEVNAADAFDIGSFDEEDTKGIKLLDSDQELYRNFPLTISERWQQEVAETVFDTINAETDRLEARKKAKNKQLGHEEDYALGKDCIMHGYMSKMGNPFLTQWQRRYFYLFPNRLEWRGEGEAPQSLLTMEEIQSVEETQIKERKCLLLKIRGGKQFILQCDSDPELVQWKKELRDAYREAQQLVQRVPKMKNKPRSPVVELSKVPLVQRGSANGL
Integrin beta-1 (Homo sapiens) + Integrin alpha-4 (Homo sapiens), sequence (P05556 whole entry, looked up): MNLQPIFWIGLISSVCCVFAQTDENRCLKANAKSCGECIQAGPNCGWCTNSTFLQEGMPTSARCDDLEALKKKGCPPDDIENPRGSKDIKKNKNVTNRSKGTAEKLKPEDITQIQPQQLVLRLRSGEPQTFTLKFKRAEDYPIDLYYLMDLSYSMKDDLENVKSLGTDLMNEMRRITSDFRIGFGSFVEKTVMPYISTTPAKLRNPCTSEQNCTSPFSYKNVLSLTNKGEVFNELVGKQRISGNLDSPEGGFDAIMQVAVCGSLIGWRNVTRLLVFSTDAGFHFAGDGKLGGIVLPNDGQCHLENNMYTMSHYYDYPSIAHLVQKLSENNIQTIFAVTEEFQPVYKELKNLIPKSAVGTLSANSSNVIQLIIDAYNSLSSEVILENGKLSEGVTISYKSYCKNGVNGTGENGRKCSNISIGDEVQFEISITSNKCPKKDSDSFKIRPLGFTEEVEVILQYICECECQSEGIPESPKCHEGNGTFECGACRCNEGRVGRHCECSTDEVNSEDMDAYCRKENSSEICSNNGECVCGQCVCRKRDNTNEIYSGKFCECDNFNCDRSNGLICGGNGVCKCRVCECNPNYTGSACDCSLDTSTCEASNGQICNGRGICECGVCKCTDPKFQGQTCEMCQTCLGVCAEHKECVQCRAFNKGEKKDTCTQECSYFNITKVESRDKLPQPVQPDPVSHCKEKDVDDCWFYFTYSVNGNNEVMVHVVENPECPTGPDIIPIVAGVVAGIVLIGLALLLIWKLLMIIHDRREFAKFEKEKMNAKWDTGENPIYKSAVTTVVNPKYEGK
Integrin beta-1 (Homo sapiens) + Integrin alpha-4 (Homo sapiens), sequence (P13612 whole entry, looked up): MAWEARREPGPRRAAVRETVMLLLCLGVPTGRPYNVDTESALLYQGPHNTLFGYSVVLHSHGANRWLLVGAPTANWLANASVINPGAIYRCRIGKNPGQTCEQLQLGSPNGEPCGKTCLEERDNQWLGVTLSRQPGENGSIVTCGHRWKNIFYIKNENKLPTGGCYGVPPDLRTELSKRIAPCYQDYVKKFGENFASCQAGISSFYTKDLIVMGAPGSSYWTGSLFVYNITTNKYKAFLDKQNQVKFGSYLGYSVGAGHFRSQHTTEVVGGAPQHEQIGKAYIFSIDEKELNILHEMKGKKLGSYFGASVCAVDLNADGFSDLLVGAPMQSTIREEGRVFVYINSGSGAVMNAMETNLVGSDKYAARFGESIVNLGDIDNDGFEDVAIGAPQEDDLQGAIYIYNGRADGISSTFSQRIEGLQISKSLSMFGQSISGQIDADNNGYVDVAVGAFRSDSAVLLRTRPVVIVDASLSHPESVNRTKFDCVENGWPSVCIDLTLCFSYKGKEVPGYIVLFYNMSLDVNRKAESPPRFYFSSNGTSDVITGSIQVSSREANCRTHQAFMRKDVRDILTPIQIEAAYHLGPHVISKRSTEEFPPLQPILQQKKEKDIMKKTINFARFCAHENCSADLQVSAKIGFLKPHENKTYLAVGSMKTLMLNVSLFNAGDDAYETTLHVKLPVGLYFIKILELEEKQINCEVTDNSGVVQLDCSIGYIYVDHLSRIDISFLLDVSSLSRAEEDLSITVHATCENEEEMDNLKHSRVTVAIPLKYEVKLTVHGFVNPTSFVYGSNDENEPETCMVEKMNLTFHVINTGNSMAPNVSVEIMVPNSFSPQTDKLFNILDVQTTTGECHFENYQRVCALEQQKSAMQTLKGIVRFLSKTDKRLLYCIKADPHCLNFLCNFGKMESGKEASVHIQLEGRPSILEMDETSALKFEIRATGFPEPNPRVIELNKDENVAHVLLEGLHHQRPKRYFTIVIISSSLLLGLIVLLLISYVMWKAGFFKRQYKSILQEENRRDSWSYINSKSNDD

Row | SMILES | percent of DMSO control GFP [1] | GFP response vs DMSO [2] | percent response of DMSO control [3] | GFP response vs DMSO [4] | GFP response, % of DMSO [5] | double positive events [6] [%] | vesicle binding response [6] | inhibition [7] | superoxide response (% of plate) [8] | aptamer binding inhibition [9] | inhibition [10] | response [11] | binding (% of control) [12] | efflux inhibition (fraction of control) [13] | inhibition [14] | differentiation response [15]
1 | CN1C(=O)C(O)(CC(=O)/C=C/C=C/c2ccccc2)c2ccccc21 (stereo not given) | 104% (inactive) | 98.9% (inactive) | 104% (inactive) | 94.3% (inactive) | 98.1% (inactive) | 54.8 | 153% (inactive) | -0.24% (inactive) | 102% (inactive) | 2% (inactive) | -6.66% (inactive) | 0.35% (inactive) | 99% (inactive) | 0.06 (inactive) | 5% (inactive) | -18% (inactive)
2 | COc1ccc(-c2noc(CCc3ccccc3)n2)cc1 | 103% (inactive) | 109% (inactive) | 90% (inactive) | 101% (inactive) | 91.8% (inactive) | 56.4 | 174% (inactive) | 4.42% (inactive) | 99.8% (inactive) | 0% (inactive) | 4.14% (inactive) | -3.58% (inactive) | 111% (inactive) | 0.48 (active) | 0% (inactive) | -0.2% (inactive)
3 | CCN(CC)CCOC(=O)C1(C2CCCCC2)CCCCC1 | 110% (inactive) | 101% (inactive) | 106% (inactive) | 110% (inactive) | 108% (inactive) | 50.5 | 162% (inactive) | 5.36% (inactive) | 110% (inactive) | -2% (inactive) | -6.04% (inactive) | 1.87% (inactive) | 101% (inactive) | 0.25 (inactive) | -45% (inactive) | -27.6% (inactive)
4 | CC(C)NNC(=O)c1ccncc1 | 100% (inactive) | 101% (inactive) | 107% (inactive) | 114% (inactive) | 111% (inactive) | 55.2 | 178% (inactive) | -7.7% (inactive) | 101% (inactive) | 2% (inactive) | -13.9% (inactive) | -0.37% (inactive) | 98.7% (inactive) | 0.22 (inactive) | 3% (inactive) | -26% (inactive)
5 | C=CCc1cccc2cc(C(=O)Nc3ccc(CC(=O)O)cc3)c(=O)oc12 | 98.6% (inactive) | 106% (inactive) | 94.9% (inactive) | 100% (inactive) | 97.8% (inactive) | 63.1 | 207% (inactive) | -2.11% (inactive) | 141% (inactive) | 2% (inactive) | 28.6% (inactive) | -3.63% (inactive) | 100% (inactive) | 0.1 (inactive) | 5% (inactive) | 7.87% (inactive)
6 | COC(=O)c1ccccc1OCCOCCOc1cccc2ccc(C)nc12 | 106% (inactive) | 103% (inactive) | 99.8% (inactive) | 90.3% (inactive) | 100% (inactive) | 49.8 | 145% (inactive) | 14.7% (inactive) | 116% (inactive) | 2% (inactive) | -2.13% (inactive) | 4.14% (inactive) | 103% (inactive) | -0.05 (inactive) | 9% (inactive) | -13.1% (inactive)
7 | COCCn1c(/C=C/c2ccccc2)nc2ccccc21 | 96.8% (inactive) | 101% (inactive) | 93% (inactive) | 93.3% (inactive) | 87.9% (inactive) | 59.7 | 149% (inactive) | 1.62% (inactive) | 92.6% (inactive) | 2% (inactive) | 10.5% (inactive) | 0.08% (inactive) | 105% (inactive) | 0.22 (inactive) | 6% (inactive) | -5.05% (inactive)
8 | CCCC1O[C@@H]2C[C@H]3[C@@H]4CCC5=CC(=O)C=C[C@]5(C)[C@H]4[C@@H](O)C[C@]3(C)[C@]2(C(=O)CO)O1 (stereo not given in full) | 100% (inactive) | 108% (inactive) | 108% (inactive) | 100% (inactive) | 106% (inactive) | 58.8 | 217% (inactive) | 4.42% (inactive) | 103% (inactive) | 4% (inactive) | 42.5% (inactive) | -0.18% (inactive) | 104% (inactive) | 0.1 (inactive) | 0% (inactive) | 6.26% (inactive)
9 | Nc1ccc(S(=O)(=O)c2ccc(N)cc2)cc1 | 100% (inactive) | 102% (inactive) | 93% (inactive) | 103% (inactive) | 99.3% (inactive) | 63.7 | 142% (inactive) | 8.15% (inactive) | 97.8% (inactive) | 0% (inactive) | 2.16% (inactive) | -1.03% (inactive) | 100% (inactive) | 0.14 (inactive) | 5% (inactive) | -5.05% (inactive)
10 | C[N+]12CCCCC1C(COC(=O)c1ccc3c(c1)OCO3)CCC2 (stereo not given) | 97.6% (inactive) | 96.9% (inactive) | 97.9% (inactive) | 85.3% (inactive) | 93.9% (inactive) | 62 | 116% (inactive) | 10.9% (inactive) | 99.1% (inactive) | 5% (inactive) | -3.8% (inactive) | 1.26% (inactive) | 96.7% (inactive) | 0.14 (inactive) | 12% (inactive) | -19.6% (inactive)
